What all share (experiment): NCI-60 one-dose screen, 48 h (100 = growth as untreated, 0 = no growth, -100 = all killed)
Holding throughout (details): 10 µM unless noted

For experiment [1], the system named is T-47D breast.
Experiment [2] relates to BT-549 breast.
The test system of experiment [3] is MDA-MB-435 melanoma.
Experiment [4] has as its system SW-620 colon.
The subject of experiment [5] is MCF7 breast.
For experiment [6], the system named is HCT-116 colon.
Experiment [7] deals with HCC-2998 colon.
Experiment [8] deals with KM12 colon.

About 83,000 compounds went through this panel and 20% of them were active in at least one assay; those are over-represented in the sample as a whole.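 A percent growth of 40 corresponds to 60% growth inhibition; 0 means no net growth; -100 means all cells died. Active threshold: below 10.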 Unmarked numbers belong to inactive results. The source made the active and inactive calls.

Turning to `CN1CCN(c2ccc3nc(-c4cc(C(C)(C)C)c(O)c(C(C)(C)C)c4)[nH]c3c2)CC1`, the growth in experiment [1] is 63.2%; in experiment [2], 98.2%; in experiment [3] it was 0.049% (active); in experiment [4], 14.7%; in experiment [5], 35.6%; in experiment [6] it was 23.3%. Further, the values for the growth in experiment [7] and in experiment [8] were 25.2% and 16.9%, respectively.

`C[C@]12C[C@H]1CC[C@]1(C)[C@@H]2CC[C@@]23C[C@H](CC[C@H]21)[C@@](O)(CO)C3`: the growth was 90.7% in experiment [1]; 77% in experiment [2]; 59.1% in experiment [3]; 109% in experiment [4]; 97.8% in experiment [5]; -71.4% (active) in experiment [6]. The growth is 103% in experiment [7] and 96.5% in experiment [8].

Regarding `COc1ccc(Cc2nc3cc(OC)c(OC)cc3c(=O)[nH]2)cc1`, the growth is 96% in experiment [1]; 159% in experiment [2]; 87.3% in experiment [3]; 14.3% in experiment [4]; 91.6% in experiment [5]; 72.6% in experiment [6]. For the same compound, the growth is 53.7% in experiment [7] and 18.9% in experiment [8].

Turning to `Cc1ccccc1-c1cc(Cc2ccc(F)cc2)c(=O)[nH]n1`, the growth in experiment [1] was 99%; in experiment [2] it was 106%; in experiment [3] it was 119%; in experiment [4], 102%; in experiment [5] it was 97.9%; in experiment [6], 78.4%. The growth in experiment [7] is 119%; in experiment [8] it was 123%.

Take `COc1ccc(C(O)c2cc3c(N)c(C(=O)Nc4cccc(Br)c4C)sc3nc2C)cc1` (centres undefined): the growth was 51.8% in experiment [1]; 42.3% in experiment [2]; 8.91% (active) in experiment [3]; 25.9% in experiment [4]; 22.1% in experiment [5]; 13.2% in experiment [6]. The growth in experiment [7] was 16.2%; in experiment [8], 11.1%.

Turning to `COc1ccc(C(O)c2cc3c(N)c(C(=O)Nc4cccc(OC)c4)sc3nc2C)cc1` (centres undefined), the growth was 62.8% in experiment [1]; 26.5% in experiment [2]; -9.54% (active) in experiment [3]; 19.9% in experiment [4]; 17.8% in experiment [5]; 5.98% (active) in experiment [6]. For the same compound, the growth is 5.05% (active) in experiment [7] and 2.91% (active) in experiment [8].

Consider `O=C(Nc1nc(-c2ccc(Br)cc2)cs1)c1cc(-c2ccc(Br)cc2)nc2ccc(Cl)cc12`, for which the growth was 56.9% in experiment [1]; 100% in experiment [2]; 104% in experiment [3]; 85.7% in experiment [4]; 68.5% in experiment [5]; 61.3% in experiment [6]. In addition, the growth is 92.8% in experiment [7] and 83.3% in experiment [8].

Consider `Clc1nc(Cl)c2ncn(CC3(Cn4cnc5c(Cl)nc(Cl)nc54)COC3)c2n1`, for which the growth in experiment [1] was -61.7% (active); in experiment [2], -93.2% (active); in experiment [3], -85.7% (active); in experiment [4], -88.7% (active); in experiment [5], -52.4% (active); in experiment [6] it was -100% (active). Also, the results for the growth in experiment [7] and in experiment [8] were -85.3% (active) and -73.4% (active), respectively.

Consider `[2H]C1([2H])NC([2H])([2H])C([2H])([2H])N(c2ccc(Nc3ncc4cc(C(=O)N(C)C)n(C5CCCC5)c4n3)nc2)C1([2H])[2H]`, for which the growth is 68% in experiment [1]; 92.9% in experiment [2]; 68.7% in experiment [3]; 42.2% in experiment [4]; 45% in experiment [5]; 55.3% in experiment [6]. Moreover, the results for the growth in experiment [7] and in experiment [8] were 89.9% and 54.5%, respectively.

In the case of `C(=N\Nc1ncc(-c2cc3cc4c(cc3o2)OCO4)s1)/c1c[nH]c2ccccc12`, the growth is -3.93% (active) in experiment [1]; -56.9% (active) in experiment [2]; -31.6% (active) in experiment [3]; -33.9% (active) in experiment [4]; -0.831% (active) in experiment [5]; -1.24% (active) in experiment [6]. Moreover, the values for the growth in experiment [7] and in experiment [8] were -3.45% (active) and -29.8% (active), respectively.

Turning to `C[C@H]1[C@H](C)CC[C@]2(CO)CC[C@]3(C)C(=CC[C@@H]4[C@@]5(C)CCCNC(C)(C)[C@@H]5CC[C@]43C)[C@H]12`, the growth in experiment [1] is 1.1% (active); in experiment [2], -66% (active); in experiment [3], -73.9% (active); in experiment [4], -69.6% (active); in experiment [5], -29.4% (active); in experiment [6] it was -94.7% (active). In addition, the results for the growth in experiment [7] and in experiment [8] were -38.7% (active) and 0.124% (active), respectively.

In the case of `NC(=O)C1(N2CCCCC2)CCN(CCCC(=O)c2ccc(F)cc2)CC1`, the growth in experiment [1] was 44%; in experiment [2], 56.3%; in experiment [3], -48.3% (active); in experiment [4], 19.6%; in experiment [5] it was 20%; in experiment [6], 19.3%. In addition, the values for the growth in experiment [7] and in experiment [8] were 11% and 15.8%, respectively.

Regarding `COc1nccnn1`, the growth in experiment [1] was 107%; in experiment [2] it was 94%; in experiment [3], 93%; in experiment [4], 101%; in experiment [5], 103%; in experiment [6], 99.2%. Also, the growth in experiment [7] is 110%; in experiment [8] it was 95.7%.

For the compound `COc1cccc(NC(=O)c2cccc(-c3cc(=O)c4c(OC)c(OC)c(OC)cc4o3)c2)c1`, the growth in experiment [1] is 44.4%; in experiment [2], 54.2%; in experiment [3], 81.2%; in experiment [4], 89.6%; in experiment [5] it was 87.7%; in experiment [6], 60.7%. Moreover, the growth was 87.8% in experiment [7] and 53.7% in experiment [8].

For `c1ccc(Cn2nc3c(c2-c2ccccc2)-c2oncc2CC3)cc1`, the growth is 80.9% in experiment [1]; 88% in experiment [2]; 89.2% in experiment [3]; 106% in experiment [4]; 82.5% in experiment [5]; 94.2% in experiment [6]. Besides, the values for the growth in experiment [7] and in experiment [8] were 97.8% and 99.6%, respectively.

`CN1CCN(C(=O)OCc2nc3c(N4CCOCC4)nc(-c4ccccc4)nc3n2C)CC1`: the growth in experiment [1] is -40.7% (active); in experiment [2], -71.1% (active); in experiment [3], -84.1% (active); in experiment [4], -46.4% (active); in experiment [5], -64.3% (active); in experiment [6], -71.6% (active). The growth in experiment [7] was -75.4% (active); in experiment [8] it was -61.6% (active).

Turning to `CC(C)(C)CC(C)(C)Nc1c(-c2ccc(C(F)(F)F)cc2)nc2cnccn12`, the growth was 74.4% in experiment [1]; 76% in experiment [2]; 98.8% in experiment [3]; 102% in experiment [4]; 66.5% in experiment [5]; -5.73% (active) in experiment [6]. For the same compound, the results for the growth in experiment [7] and in experiment [8] were 92.1% and 83.8%, respectively.

In the case of `Clc1cc(Cl)cc(N2N=C(c3cccc(Nc4ccncc4)c3)CC2c2ccc(Br)cc2)c1` (centres undefined), the growth in experiment [1] is 81.1%; in experiment [2] it was 112%; in experiment [3] it was -14.7% (active); in experiment [4], -72.1% (active); in experiment [5], -46.4% (active); in experiment [6], 108%. The growth in experiment [7] was -39.9% (active); in experiment [8], -34.3% (active).

As for `CC(=O)c1c(-c2ccc(OC(F)(F)F)cc2)nc2ccccn12`, the growth in experiment [1] was 80.6%; in experiment [2] it was 91.3%; in experiment [3], 102%; in experiment [4] it was 105%; in experiment [5] it was 89.8%; in experiment [6], 80.8%. In addition, the growth in experiment [7] is 105%; in experiment [8], 97%.

Regarding `O=C(OC(OC(=O)c1cc(Cl)cc(Cl)c1)c1cccc2ccccc12)c1ccccc1` (centres undefined), the growth is 98.8% in experiment [1]; 113% in experiment [2]; 111% in experiment [3]; 97.1% in experiment [4]; 84.8% in experiment [5]; 93.1% in experiment [6]. Moreover, the values for the growth in experiment [7] and in experiment [8] were 83.4% and 102%, respectively.

With `CC[C@H](CC[C@@H](C)[C@H]1CC[C@H]2[C@@H]3CC=C4C[C@@H](OCCc5nn[nH]n5)CC[C@]4(C)[C@H]3CC[C@]12C)C(C)C`, the growth in experiment [1] is 90.2%; in experiment [2] it was 116%; in experiment [3] it was 112%; in experiment [4], 121%; in experiment [5] it was 101%; in experiment [6], 95.1%. Also, the growth in experiment [7] is 109%; in experiment [8] it was 100%.

With `c1ccc2c(-c3c4ccsc4cc4[nH]c5ccccc5c34)c[nH]c2c1`, the growth is 26.3% in experiment [1]; 33.9% in experiment [2]; 1.93% (active) in experiment [3]; 25.4% in experiment [4]; 15% in experiment [5]; 17.5% in experiment [6]. Moreover, the growth was 65.6% in experiment [7] and 14.9% in experiment [8].

In the case of `COc1ccc(C(=O)c2cc3c(N)c(C(=O)Nc4ccc(Br)cc4)sc3nc2C)cc1`, the growth was 70.6% in experiment [1]; 78.2% in experiment [2]; 63.6% in experiment [3]; 79.1% in experiment [4]; 71% in experiment [5]; 58.2% in experiment [6]. Also, the growth in experiment [7] was 94.7%; in experiment [8], 72%.

Take `CC1(C)[C@H](O)CC[C@]2(C)[C@@H]1CC[C@@]13C[C@@H](CC[C@H]12)[C@@](O)(CO)C3`: the growth in experiment [1] is 105%; in experiment [2], 90.3%; in experiment [3] it was 107%; in experiment [4], 108%; in experiment [5], 99.3%; in experiment [6] it was -70.1% (active). Also, the growth in experiment [7] is 105%; in experiment [8], 116%.

Regarding `O=C1C(=O)c2c(nc3ncccn23)-c2ccccc21`, the growth was -48.5% (active) in experiment [1]; -94% (active) in experiment [2]; -93.8% (active) in experiment [3]; -60.6% (active) in experiment [4]; -53.8% (active) in experiment [5]; -79% (active) in experiment [6]. In addition, the growth in experiment [7] is -92.7% (active); in experiment [8], -62.6% (active).

On to `N#Cc1ccc(-c2ccc3c(c2)NC(=O)/C3=C\c2ccc[nH]2)cc1`, for which the growth in experiment [1] is 9.73% (active); in experiment [2], 24.1%; in experiment [3], 102%; in experiment [4] it was 102%; in experiment [5] it was 15.3%; in experiment [6] it was 104%. Besides, the growth was 58.5% in experiment [7] and 60.8% in experiment [8].

As to `CCCC/C(=N\N=C(N)N)c1ccc(F)cc1`, the growth was 38.9% in experiment [1]; 21.6% in experiment [2]; -19.8% (active) in experiment [3]; 23.8% in experiment [4]; 13.1% in experiment [5]; 21.1% in experiment [6]. In addition, the growth in experiment [7] is 37%; in experiment [8], 15.7%.

Regarding `Cc1n[nH]c(C)c1-c1c(C)n[nH]c1C`, the growth was 18.7% in experiment [1]; 2.96% (active) in experiment [2]; -35.9% (active) in experiment [3]; -26.1% (active) in experiment [4]; 10.3% in experiment [5]; -44.1% (active) in experiment [6]. Also, the values for the growth in experiment [7] and in experiment [8] were 4.99% (active) and -19.3% (active), respectively.

Values taken from PubChem BioAssay (NCI).
